In all, about 52,000 compounds went through this assay and about 4,300 (8.3%) were called active. This is one part of a sample in which actives are shown more often than they occur. Unmarked numbers belong to inactive results. Cut-off read from the data, not from the text of the source: active = survival mostly below about 52% (no sharp cut-off); inactive = mostly above about 56%.
These molecules were tested on DeltatarO mutant (assay: S. aureus survival, RN4220 and DeltatarO strains – OD600, teichoic acid synthesis inhibitors, primary screen (AID 463173)). Details: S. aureus RN4220 wild type/DeltatarO growth, OD600, 18 h, active compounds read low, screened at 18.75 µg/mL (by protocol).

SMILES	survival
CC(=O)c1ccc(N2CCN(C(=O)C3CCN(S(=O)(=O)c4cn(C)cn4)CC3)CC2)cc1	69%
Cc1ccc(C)c(N(C)C(=O)c2cc3c(s2)-c2ccccc2OC3)c1	-3% (active)
COc1cc(NS(=O)(=O)c2cnc(N)nc2)cc(OC)c1	76%
O=C(Nc1ccc(F)cc1F)c1cc2c(=O)n3ccccc3nc2s1	75%
COc1ccccc1CN(Cc1ccco1)c1cnc(S(C)(=O)=O)nc1C(=O)Nc1cc(C)ccc1C	58%
Cc1cc(C(F)(F)F)n2nc(-c3ccc(Br)cc3)cc2n1	66%
CCOc1ccc(NC(=O)CN(Cc2ccccc2)S(=O)(=O)c2ccc(Cl)cc2)cc1	78%
Cc1noc2ncnc(N3CCCC(C(=O)NCCC(C)C)C3)c12 (stereo not given)	88%
Cn1c(=O)c2c(-c3ccccc3)n3c4ccccc4nc(-c4ccccc4)c3c2n(C)c1=O	82%
CC(C)(C)c1ccc(-c2noc(CCC(=O)Nc3cccc(Cl)c3)n2)cc1	87%
CCOC(=O)c1c(-c2ccc(C)cc2)csc1NC(=O)c1cc(=O)c2cc(Cl)ccc2o1	116%
COc1ccc(OCCn2c(C(C)Oc3ccccc3)nc3ccccc32)cc1 (stereo not given)	48% (active)
Cc1ccc(-c2noc(-c3ccccc3NC(=O)c3ccccc3)n2)cc1	69%
COc1ccc(CNCCC(c2ccccc2)c2ccc3c(c2)OCO3)cc1 (stereo not given)	-14% (active)
COc1ccc(NC(=O)C2(c3cccs3)CCOCC2)cc1Cl	91%
Cc1ccc(C)c(NC(=O)c2ccc3c(c2)CCN3S(=O)(=O)c2ccccc2)c1	40% (active)
COc1ccc(OC)c(NC(=O)Cc2coc3ccc(C(C)C)cc23)c1	73%
CCOC(=O)c1c(-c2ccccc2)oc2ccc(N(C(C)=O)S(=O)(=O)c3ccccc3)cc12	60%
CCOC(=O)c1cc(-c2ccc(OC)cc2)n(CCC(=O)Nc2cccc(C)c2C)c1C	93%
CC(=O)c1ccc(NC(=O)CSc2ccc3nnc(CCNS(=O)(=O)c4ccc(C)cc4)n3n2)cc1	67%
CCOc1ccccc1NC(=O)c1c(NC(=O)Cc2ccccc2)sc2c1CCCC2	81%
COc1cccc(Cn2c(SCC(=O)N(C)c3ccccc3)nc3ccccc32)c1	-4% (active)
CCC(C(=O)Nc1cc(OC)cc(OC)c1)n1nc(-c2ccc(C)c(C)c2)ccc1=O (stereo not given)	75%

SMILES	survival
O=C(NCCc1ccc(Cl)cc1)C1COc2ccccc2C1 (stereo not given)	69%
Cc1cccc(CCn2c(=O)c3ccccc3n(Cc3ccccc3C)c2=O)c1	72%
COc1ccccc1NC(=O)CSc1nc(-c2cccc(Cl)c2)nc2c1Cc1c(CO)cnc(C)c1O2	87%
CCc1ccc(S(=O)(=O)Nc2ccc3oc(C)c(C(=O)OCCOC)c3c2)cc1	32% (active)
CCc1ccc2oc(C(=O)Nc3c(C)n(C)n(-c4ccccc4)c3=O)cc(=O)c2c1	97%
COc1ccc(-c2csc3nc(-c4ccc(F)cc4)oc(=O)c23)cc1OC	48% (active)
Cc1ccc(NC2OC(=O)c3ccccc32)cc1 (stereo not given)	31% (active)
COc1ccccc1OCCCn1c(C2CC(=O)N(c3ccc(F)cc3)C2)nc2ccccc21 (stereo not given)	76%
CNC(=O)CN(C1CCCCC1)S(=O)(=O)c1ccc(C)cc1	75%
Cc1cc(Br)ccc1NC(=O)C(Cc1ccccc1)NS(=O)(=O)c1ccc(Br)s1 (stereo not given)	114%
Cc1ccc2c(c1)-c1c(cnn1CC(=O)N1CCN(c3cccc(C(F)(F)F)c3)CC1)CO2	50%
COc1cccc(C2C(C(=O)Nc3ccccc3)=C(C)Nc3nc(-c4ccccc4)nn32)c1 (stereo not given)	57% (active)
O=C(COc1ccccc1[N+](=O)[O-])Nc1cccc(-c2nc3ccccc3s2)c1	65%
Cc1cccc(OC(=O)c2cc(-c3ccc4c(c3)OCCO4)on2)c1	-2% (active)
COc1ccc(OC)c(S(=O)(=O)Nc2cccc(-c3ccc(N4CCCCC4)nn3)c2)c1	83%
CCCc1nc2ccccc2n2c(-c3cccc(C)c3)c3c(=O)n(C)c(=O)n(C)c3c12	67%
Cc1c(Cl)cccc1NC(=O)CN1C(=O)COc2ccc(S(=O)(=O)Nc3ccccc3)cc21	60%
CCCCNS(=O)(=O)c1ccc(NC(=O)c2c(-c3ccccc3)noc2C)cc1	101%
O=C(Nc1ccc(Br)cc1)C1CCCN1S(=O)(=O)c1ccc(F)cc1 (stereo not given)	66%
N#C/C(=C/c1ccc(-c2ccc(S(N)(=O)=O)cc2)o1)C(=O)Nc1cc(Cl)ccc1Cl	46%
CCOC(=O)c1sc(NC(=O)C(C)Sc2nc(-c3ccccc3)cc(C(F)(F)F)n2)c(C(=O)OC)c1C (stereo not given)	159%
O=C(c1cnc2cc(-c3ccccc3)nn2c1)c1cc([N+](=O)[O-])ccc1O	9% (active)
CC(CNC(=O)c1csc2c1CCCCC2)c1ccccc1 (stereo not given)	-1% (active)

SMILES	survival
CCOc1cccc(C2Nc3ccccc3-c3cc(C)nn32)c1O (stereo not given)	195%
Cn1cc(C(=O)N2CCN(c3cccc(C(F)(F)F)c3)CC2)c2c3ccccc3n(C)c2c1=O	20% (active)
COc1ccc(Cc2nc3ccc(C(=O)NCc4cc(Br)ccc4OC)cc3o2)cc1	93%
Cc1ccccc1C(=O)Nc1nc2c(s1)CC(C(C)(C)C)CC2 (stereo not given)	115%
CCc1cccc(NC(=O)C2CCN(S(=O)(=O)c3cccc(-c4noc(C)n4)c3)CC2)c1	73%
O=S(=O)(NCC(c1ccco1)S(=O)(=O)c1cccs1)c1ccc(Cl)cc1 (stereo not given)	92%
CCc1ccc2c(c1)c(=O)c(C(=O)c1ccc(C)cc1)cn2CC(=O)Nc1ccc2c(c1)OCCO2	61%
O=C(Nc1cccc(-c2nc3ncccc3o2)c1)c1ccc(-c2cccc(Cl)c2Cl)o1	79%
Cc1ccc(Cl)cc1N1CCN(C(=O)C2CCN(S(=O)(=O)c3c(C)noc3/C=C/c3ccccc3F)CC2)CC1	72%
CCN(CC)S(=O)(=O)c1nnc(NC(=O)COc2ccc(Cl)cc2)s1	87%
CCCOc1cccc(C(=O)Nc2cc(-c3ccccc3)no2)c1	65%
O=C(NC12CCC(O)C(SC1)C2O)c1ccccc1 (stereo not given)	109%
CCCC1=Nc2cc(C(=O)NCc3ccc(OC)cc3)ccc2Sc2ccc(C)cc21	70%
O=C(Nc1ccccc1-c1nc2ccccc2s1)c1cc(Cl)cc(Cl)c1	84%
COc1ccc(CNC(=O)CCc2cn(C)c3ccccc23)cc1	57%
Cc1ccc(CNC(=O)Cn2c3ncccc3c(=O)n2-c2ccc(C)cc2)cc1	116%
COc1cccc(-n2cc(C(=O)NCc3ccc(C)cc3)c3ccccc3c2=O)c1	81%
CCCCN(CC)C(=O)CSc1nc2n[nH]c(C)c2c(=N)n1-c1cccc(Cl)c1	17% (active)
O=C(CC1Sc2ccc(C(F)(F)F)cc2NC1=O)Nc1ccc(Cl)c(C(F)(F)F)c1 (stereo not given)	22% (active)
COc1ccc2c(c1)-c1nc(NC(=O)c3cccc(Br)c3)sc1CC2	51%
COc1cccc2cc(-c3nc(-c4cccs4)no3)c(=O)oc12	67%
CCOC(=O)c1nc(Nc2ccc(C(=O)OC(C)C)cc2)c2ccccc2n1	68%
CCOc1ccc2nc(NC(=O)c3ccccc3)sc2c1	41% (active)

SMILES	survival
CCOc1ccccc1NC(=O)CSc1c2c(nc3ccc(Cl)cc13)CCCC2	45% (active)
Cc1ccc(NC(=O)C2CCN(C(=O)c3sc4nc[nH]c(=O)c4c3C)CC2)cc1F	89%
CCOc1ccc(NC(=O)C(CC)n2nc(-c3ccc(C)c(C)c3)ccc2=O)cc1 (stereo not given)	68%
CC(C)(C)OC(=O)N1CCC(c2c(C(=O)NC3CCN(Cc4ccccc4)CC3)cnn2-c2cccc(F)c2)CC1	92%
COc1ccc(Cl)cc1NC(=O)c1c(NCc2ccc(C)o2)sc2c1CCC(C)C2 (stereo not given)	81%
COc1ccc(OCC(=O)Nc2cc(-c3ccccc3F)nn2-c2ccccc2)cc1	92%
CCOC(=O)c1cc2c(=O)n3ccccc3nc2n(CC2CCCO2)c1=NC(=O)c1ccc(C)cc1 (stereo not given)	101%
CCOc1ccc(NC(=O)Cn2cc(C(=O)c3ccc(CC)cc3)c(=O)c3cc4c(cc32)OCO4)cc1	86%
CCCC1(C(=O)OCC)NC(c2ccccc2F)C2C(=O)N(c3ccccc3)C(=O)C21 (stereo not given)	88%
CCOC(=O)c1cccc(NC(=O)Cc2ccc(NC(=O)N3CCCCc4ccccc43)cc2)c1	76%
Cc1cccc(CN2C(=O)c3ccccc3S(=O)(=O)c3ccc(C(=O)OCC4CCCO4)cc32)c1 (stereo not given)	90%
CN1CCN(C(=O)c2ccccc2C(=O)O)CC1	96%
COc1ccc(F)cc1S(=O)(=O)Nc1cccc(-c2ccc(N3CCC(C)CC3)nn2)c1	109%
CCC(=O)Nc1ccccc1-c1nc2ccccc2n(CC(=O)c2ccc(C)c(C)c2)c1=O	33% (active)
CCc1nnc(NC(=O)c2nc(SC)ncc2Cl)s1	109%
Cc1ccc(NCc2cccn2-c2nnc(N3CCCCCC3)s2)cc1	78%
Cc1ccc(Cl)cc1Nc1nn2c(=O)c3ccc(C(=O)N4CCCC(C)C4)cc3nc2s1 (stereo not given)	73%
CCOC(=O)c1c(N)sc2c(OC)c(Br)ccc12	1% (active)
CCOc1ccc(-c2cc(NC(=O)Nc3cccc(C(C)=O)c3)c(C(=O)OC)s2)cc1	53%
c1ccc(-c2nnc(SCc3cccnc3)o2)cc1	54% (active)
CCC(C)NC(=O)C1CCN(S(=O)(=O)c2ccc3c(c2)CCCN3C(C)=O)CC1 (stereo not given)	67%
